CHT block: inhibits the human high affinity choline transporter; 310,000 tested, 0.86% active; B-score at 10 µM; CHT-expressing cells, membrane potential dye, choline response; hits give low values; AID 488975; Q9GZV3;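 active means B-score over 3 SD under the library average, and starting fluorescence ratio not unusually high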;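 further: choline stimulus applied at its EC90 after an EC20 pre-addition; B-score computed on integrated fluorescence ratio after choline addition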
CHT PAM: human CHT allosteric activation | Q9GZV3 | CHT-expressing cells, membrane potential dye, choline EC20; hits give high values; LV-AA mutant CHT in HEK293 cells | B-score at 10 µM | 310,000 tested, 0.49% active;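 active means initial fluorescence not abnormally high and integrated response B-score, plate-corrected, over 3 SD above library mean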
MEKK2 WT-MEK5: raises or lowers MEK5 binding to wildtype human MEKK2 PB1 domain; Q9Y2U5; binding response (% of control), % at 10 µM; 290,000 tested, 1.1% active; bead flow cytometry, Alexa488-MEK5 binding to MEKK2 WT; actives lie on both sides; in the data active means binding response below about 67% or above about 130%
MEKK2mut PB1 HTS: signal of MEK5 binding to mutant human MEKK2 PB1 domain; bead flow cytometry, Alexa488-MEK5 binding to MEKK2 mutant; percent response, % at 10 µM; 290,000 tested, 0.35% active; in the data active means percent response above about 24%, passing the limit was not always enough
MEKK3 PB1 HTS: raises or lowers MEK5 binding to the human MEKK3 PB1 domain | bead-based flow cytometry, Alexa488-MEK5 binding to MEKK3; actives lie on both sides; 0 = blocked by unlabeled MEK5, 100 = vehicle | binding response (% of control), % at 10 µM | 290,000 tested, 1.4% active;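 active means binding response more than 3 SD above or below the average of its plate-row segment, actives on both sides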;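 further: Alexa488 bead fluorescence after subtracting the streptavidin-only scavenger bead signal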
Target sequence (Q99759 whole entry, looked up, the tested form may be a part): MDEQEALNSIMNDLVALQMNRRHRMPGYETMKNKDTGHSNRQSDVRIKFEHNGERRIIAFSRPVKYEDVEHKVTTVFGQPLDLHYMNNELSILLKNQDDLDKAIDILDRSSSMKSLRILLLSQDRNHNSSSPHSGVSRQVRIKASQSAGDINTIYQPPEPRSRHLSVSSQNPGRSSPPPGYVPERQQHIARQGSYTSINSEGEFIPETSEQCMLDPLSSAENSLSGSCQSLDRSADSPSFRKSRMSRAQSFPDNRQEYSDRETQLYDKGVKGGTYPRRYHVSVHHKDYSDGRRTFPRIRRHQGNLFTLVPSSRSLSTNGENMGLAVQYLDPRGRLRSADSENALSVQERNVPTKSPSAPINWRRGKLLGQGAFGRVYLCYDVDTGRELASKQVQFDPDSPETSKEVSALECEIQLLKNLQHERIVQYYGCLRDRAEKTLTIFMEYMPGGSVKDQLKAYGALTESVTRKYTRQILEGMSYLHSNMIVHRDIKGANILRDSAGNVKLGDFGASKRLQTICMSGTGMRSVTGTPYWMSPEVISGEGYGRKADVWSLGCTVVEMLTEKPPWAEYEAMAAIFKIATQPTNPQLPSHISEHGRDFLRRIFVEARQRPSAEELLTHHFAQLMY
SUMO Mot1 rescue: blocks SUMOylation pathway, rescuing yeast Mot1-301 growth. S. cerevisiae Mot1-301 growth rescue, ATP luminescence, 38.5C; percent above DMSO median, 100 means doubled. growth rescue, % at 18.8 µM. 320,000 tested, 1% active. AID 2716;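 active means every valid replicate shows activation above 250% relative to neutral control wells; inactive means the rest, any valid replicate at or below 250%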;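 further: OY570 slx delta 5 strain wells were the positive control but not used for scaling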
CHT act confirm: human CHT activation, confirmatory screen | 2,500 tested, 91% active | shares compounds with CHT PAM | activation, % at 10 µM | AID 504833 | CHT-expressing cells, membrane potential dye fluorescence (FDSS); % of choline EC20–EC90 response window; HEK293 expressing CHT LV-AA mutant; choline added at its EC20;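 active means primary screen active, with duplicate mean activation above negative control mean plus 3 SD, cut at about 11% in these data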
HEK293 MP dye: activity in parental HEK293 cells lacking CHT. 2,500 tested, 62% active. membrane potential dye fluorescence (FDSS); measured after EC20 choline addition. shares compounds with CHT PAM. ratio readout change at 10 µM, hits read low;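 active means duplicate-averaged ratio beyond 3 SD from buffer wells, up or down, though filed actives are nearly all decreases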
The depositor's hits bear a star; i = inactive; x = no result given. An excerpt weighted towards active compounds, which were near 4.1% of everything screened.

SMILES | CHT block | CHT PAM | MEKK2 WT-MEK5 | MEKK2mut PB1 HTS | MEKK3 PB1 HTS | SUMO Mot1 rescue | CHT act confirm | HEK293 MP dye
Cc1ccc(N(CC(=O)Nc2ccccc2-c2ccccc2)S(=O)(=O)c2ccccc2)c(C)c1 | i | i | 99 | -1 | 102 | 142 | x | x
CSc1nc(NCc2ccccc2)c2c3c(sc2n1)CN(C)CC3 | i | i | 113 | 12 | 96 | 0 | x | x
NC1=NC[C@H](Cc2ccccc2)N1CC1CCCCC1 | i | i | 105 | 1 | 102 | 3 | 32* | i
C=CCOc1ccc(CN(C)CC(O)COc2ccc(CCC(C)=O)cc2)cc1 (configuration not stated) | i | i | 99 | -3 | 99 | -6 | x | x
CCCC[C@@H]1CNCCN1CCc1cccc2ccccc12 | i | i | x | x | x | -2 | x | x
C#CCOCCOCCOCCNc1nc(N2CCOCC2)nc(N2CCN(C(=O)[C@H](CCCCN)n3cc([C@@H](N)CC(C)C)nn3)CC2)n1 | i | i | 118 | 12 | 107 | 13 | x | x
O=C(Cn1cnc2c(nnn2Cc2ccccc2F)c1=O)NCc1ccco1 | i | i | x | x | x | -11 | x | x
O=C(N/N=C/c1ccc([N+](=O)[O-])o1)C(O)c1ccccc1 (configuration not stated) | i | i | 94 | -17 | 91 | -12 | x | x
CCOC(=O)c1ccc2c(c1)n(CC)c(/C=C/Nc1ccccc1)[n+]2CC | i | i | 107 | 6 | 104 | -1 | 32* | -83*
O=C(COC(=O)c1cc[n+]([O-])cc1)Nc1cc([N+](=O)[O-])ccc1Cl | i | i | x | x | x | -12 | 40* | -50*
COc1cc2c(cc1OC)C(C)N(C(C)=O)CC2 (configuration not stated) | i | i | 115 | 5 | 113 | 7 | x | x
Nc1ncnc(Nc2ccccc2)n1 | i | i | x | x | x | 11 | x | x
CN1CCCCc2c1nc1ccccc1c2N (tested in a mixture with another compound) | i | 8.6* | 107 | 5 | 103 | 10 | 23* | -48*
COc1ccccc1CN=Cc1[nH]c2ccc(Br)c(Cl)c2c1O | i | i | 94 | -2 | 98 | -7 | x | x
CC(C)(C)c1ccc(NC(=O)N2CCCN(c3c(Cl)cncc3Cl)CC2)cc1 | i | i | 101 | 6 | 103 | 5 | 12* | i
COc1ccc(C(=O)NCC(c2ccccc2)N2CCCC2)cc1S(=O)(=O)N1CCOCC1 (configuration not stated) | x | x | x | x | x | 8 | x | x
O=[N+]([O-])c1cccc(-c2cc3cccc[n+]3cc2-c2cccc([N+](=O)[O-])c2)c1 | i | 14* | 102 | 4 | 101 | 0 | 77* | -75*
CCc1nnc(NC(=O)CCC(=O)N2CCN(Cc3ccc(F)cc3)CC2)s1 | i | i | 100 | 0 | 102 | 151 | x | x
Cn1c(=O)c2c(nc(N3CCOCC3)n2CCSc2ncccn2)n(C)c1=O | i | 8.6* | 108 | 9 | 108 | -6 | 75* | -79*
CCn1cc(C(=O)OCC(=O)N2C(C)CCCC2C)c(=O)c2ccc(C)nc21 (configuration not stated) | i | i | 99 | -3 | 101 | -10 | 39* | -29*
CCC(=O)N1CCN(c2cc(N3CCN(C)CC3)c(F)cc2[N+](=O)[O-])CC1 | i | 8* | 95 | -1 | 84 | -4 | 57* | -58*
CN1CCN(c2nc3c(c(=O)[nH]c(=O)n3C)n2CCSc2nc3ccccc3s2)CC1 | i | 9.2* | 104 | 4 | 103 | -4 | 50* | -55*
COc1cccc(Cn2nc3c4cc(F)ccc4n(Cc4ccc(F)cc4)cc-3c2=O)c1 | i | i | 93 | -3 | 92 | -2 | x | x
Cc1cccc(N=Cc2[nH]c3ccc(Br)c(Cl)c3c2O)c1 | i | i | 88 | -3 | 89 | 8 | 12* | i
